The subject of the experiment is MV4-11. Briefly: CellTox Green cytotoxicity fluorescence relative to DMSO vehicle (fold of vehicle RFU); higher = more cell death (loss of membrane integrity), active = 2 or more. On the procedure:
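Paediatric AML cell lines (MV4-11, CMK, Kasumi-1; 4x10^4 cells/well, 96-well) treated with single compounds from the Selleckchem apoptosis library at 0.01, 0.1 and 1 µM. Cytotoxicity was read with CellTox Green (RFU, Ex 485/Em 520) at 24, 48 and 72 h and normalised to the 0.1% DMSO vehicle. Normalised RFU >= 2 was taken as a successful, cell-killing treatment.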

Each structure is given as a SMILES string. Unmarked numbers belong to inactive results.

The values that follow come from the supplement of paper PMC7595190.

Turning to `COc1cc(C)[nH]c(=O)c1CNC(=O)c1c(C)n([C@H](C)C2CCOCC2)c2ccccc12`, the “CellTox Green cytotoxicity fluorescence” value is, setting by setting: (0.01 µM, 24 h) 0.942; (0.01 µM, 48 h) 0.94; (0.01 µM, 72 h) 0.941; (0.1 µM, 24 h) 0.942; (0.1 µM, 48 h) 0.951; (0.1 µM, 72 h) 0.957. Further, the “CellTox Green cytotoxicity fluorescence” value by setting is: (1 µM, 24 h) 0.942; (1 µM, 48 h) 0.936; (1 µM, 72 h) 0.948.
Turning to `O=c1[nH]c2ccccc2n1C1CCN(Cc2ccc(-c3[nH]c4cc5ncnc5cc4nc3-c3ccccc3)cc2)CC1`, the “CellTox Green cytotoxicity fluorescence” value reads like this: (0.01 µM, 24 h) 1; (0.01 µM, 48 h) 0.995; (0.01 µM, 72 h) 0.956; (0.1 µM, 24 h) 1; (0.1 µM, 48 h) 0.999; (0.1 µM, 72 h) 0.993. The “CellTox Green cytotoxicity fluorescence” value runs as follows: (1 µM, 24 h) 1.04; (1 µM, 48 h) 1.1; (1 µM, 72 h) 1.21.
Consider `COc1cc([C@@H]2c3cc4c(cc3[C@H](O)[C@H]3COC(=O)[C@@H]23)OCO4)cc(OC)c1OC` [Picropodophyllin], for which the “CellTox Green cytotoxicity fluorescence” value runs as follows: (0.01 µM, 24 h) 0.934; (0.01 µM, 48 h) 0.932; (0.01 µM, 72 h) 0.939; (0.1 µM, 24 h) 0.922; (0.1 µM, 48 h) 0.924; (0.1 µM, 72 h) 0.931. The “CellTox Green cytotoxicity fluorescence” value reads like this: (1 µM, 24 h) 1.28; (1 µM, 48 h) 2.6 (active); (1 µM, 72 h) 3.18 (active).
Take `CC[C@H](C)[C@@H]([C@@H](CC(=O)N1CCC[C@H]1[C@H](OC)[C@@H](C)C(=O)N[C@H](C)[C@@H](O)c1ccccc1)OC)N(C)C(=O)[C@@H](NC(=O)[C@@H](NC)C(C)C)C(C)C` [Monomethyl auristatin E]: the “CellTox Green cytotoxicity fluorescence” value (0.01 µM, 24 h) is 1.19; the “CellTox Green cytotoxicity fluorescence” value (0.01 µM, 48 h) is 2.42 (active); the “CellTox Green cytotoxicity fluorescence” value (0.01 µM, 72 h) was 2.81 (active); the “CellTox Green cytotoxicity fluorescence” value (0.1 µM, 24 h) is 1.3; the “CellTox Green cytotoxicity fluorescence” value (0.1 µM, 48 h) is 2.48 (active); the “CellTox Green cytotoxicity fluorescence” value (0.1 µM, 72 h) was 2.73 (active). The “CellTox Green cytotoxicity fluorescence” value is 1.58 (1 µM, 24 h); 2.5 (active) (1 µM, 48 h); 2.74 (active) (1 µM, 72 h).
On to `O=C(O)C(=O)c1cn(Cc2ccccc2)c2ccc(-c3ccc(OC(F)(F)F)cc3)cc12` [Tiplaxtinin], for which the “CellTox Green cytotoxicity fluorescence” value (0.01 µM, 24 h) was 1.02; the “CellTox Green cytotoxicity fluorescence” value (0.01 µM, 48 h) was 1.02; the “CellTox Green cytotoxicity fluorescence” value (0.01 µM, 72 h) is 1.04; the “CellTox Green cytotoxicity fluorescence” value (0.1 µM, 24 h) is 1.01; the “CellTox Green cytotoxicity fluorescence” value (0.1 µM, 48 h) is 1.02; the “CellTox Green cytotoxicity fluorescence” value (0.1 µM, 72 h) was 1.03. Further, the “CellTox Green cytotoxicity fluorescence” value is, setting by setting: (1 µM, 24 h) 0.997; (1 µM, 48 h) 1.01; (1 µM, 72 h) 1.
